# High-throughput results from PubChem BioAssay.
# JMJD2E inh – blocks human JMJD2E demethylase activity | JMJD2E catalytic domain, FDH-coupled NADH fluorescence (FDH is formaldehyde dehydrogenase) | Potency, µM (doses to about 57.1 µM), without a hit: top-dose activity change, negative = inhibition, actives largely listed as inhibitors | 230,000 compounds, 1.6% hits | AID 2147; active means well fitted inhibition curve with a large enough effect, not every such curve was filed as active; inconclusive means small, poorly fitted or top-dose-only effect, or another doubt; inactive means no such curve, though single readings can be large or run the other way;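 further: 0% = wells with enzyme and -100% = buffer wells without enzyme; nearly all actives have a fitted effect of over 50% in size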
# GCN5L2 inh – inhibitors of human GCN5L2 histone acetyltransferase | GCN5L2 HAT assay, ThioGlo1 CoA-SH fluorescence | Potency, µM (top dose mostly 58.9 µM), without a hit: at the top dose activity change, negative = inhibition, usual class: inhibitors | 390,000 compounds, 0.21% hits | AID 504327
#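 Free CoA generated was detected with ThioGlo1 (50uM) fluorescence at Ex340nm/Em540nm, read immediately and after 20 min at room temperature. Enzyme, 20 nM in HEPES pH 7.5 buffer, saw compounds 15 min before adding 75uM H3(1-25) peptide and 70uM acetyl-CoA.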
# RECQ1 inh – blocks DNA unwinding by human RECQ1 | 240,000 compounds, 0.54% hits | P46063 | Potency, µM (top dose mostly 57.3 µM), for the others: at the top dose activity, negative = inhibition, actives largely listed as inhibitors | RECQ1 DNA unwinding, red fluorescence kinetic read | AID 2549;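 further: plate controls were vehicle for no effect and no enzyme for full effect; nearly all actives have a fitted effect of over 30% in size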
# Target sequence (P46063 whole entry, looked up): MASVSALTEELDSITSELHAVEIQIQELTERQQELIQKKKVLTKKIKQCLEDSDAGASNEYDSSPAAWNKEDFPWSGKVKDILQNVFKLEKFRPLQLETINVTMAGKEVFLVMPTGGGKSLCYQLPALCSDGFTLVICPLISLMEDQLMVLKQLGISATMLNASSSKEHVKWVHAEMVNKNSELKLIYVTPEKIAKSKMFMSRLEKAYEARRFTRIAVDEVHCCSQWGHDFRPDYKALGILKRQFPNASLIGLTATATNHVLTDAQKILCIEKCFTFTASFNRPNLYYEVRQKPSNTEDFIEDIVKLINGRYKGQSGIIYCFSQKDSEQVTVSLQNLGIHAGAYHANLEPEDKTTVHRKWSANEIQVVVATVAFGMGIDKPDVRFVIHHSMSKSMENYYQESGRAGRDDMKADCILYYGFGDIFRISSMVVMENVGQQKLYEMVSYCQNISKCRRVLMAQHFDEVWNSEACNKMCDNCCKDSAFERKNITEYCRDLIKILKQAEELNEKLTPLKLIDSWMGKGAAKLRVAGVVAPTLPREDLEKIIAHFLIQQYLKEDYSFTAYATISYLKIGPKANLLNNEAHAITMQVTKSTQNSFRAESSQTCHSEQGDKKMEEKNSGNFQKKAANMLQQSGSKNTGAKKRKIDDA
#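 50 nM RECQ1T1 preincubated 15 min with compound in Tris pH 8.0 buffer with MgCl2, DTT, Tween-20 and 2.5 ug/ml poly(dI-dC); started with 200 nM TAMRA/BHQ-2 forked duplex and 2 mM ATP. Unwinding read as fluorescence (525/598 nm), two reads 2 h apart.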
# L3MBTL1 block – blocks human L3MBTL1; AlphaScreen L3MBTL1–H3K9me1 peptide binding; Potency, µM (highest dose often 57.1 µM), for the others: at the top dose activity, negative = inhibition, most hits filed as inhibitors; 230,000 compounds, 0.66% hits; AID 485360; further: nearly all actives have a fitted effect of over 60% in size
#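 L3MBTL1 50 nM + b-AHA-H3(1-15)K9me1 75 nM, 30 min RT; compound added, 30 min RT; streptavidin donor/Ni-chelate acceptor beads 10 ug/mL each final, 30 min RT dark; AlphaScreen read.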
# APEX1 inh – blocks human APE1 abasic DNA cleavage | AID 2517 | recombinant APE1, TAMRA/BHQ-2 abasic DNA cleavage fluorescence | Potency, µM (highest dose often 65.8 µM), inactives show at the highest dose activity change, negative = inhibition, most hits filed as inhibitors | P27695 | 350,000 compounds, 0.35% hits;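 further: plate controls were vehicle for no effect and reference inhibitor for full effect; nearly all actives have a fitted effect of over 55% in size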
#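 APE1 at 0.75 nM final was preincubated with compound 15 min at room temperature, then 50 nM double-stranded THF abasic-site substrate (5'-TAMRA/3'-BHQ-2) was added. Fluorescence (ex 525/em 598 nm) was read kinetically; third-minus-first read gave activity.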
# BLM helicase inh – blocks DNA unwinding by human BLM helicase | 350,000 compounds, 0.2% hits | recombinant BLM DNA unwinding, fluorescence dequenching | P54132 | Potency, µM (titrated, usually from 56.1 µM), without a hit: at the highest dose activity change, negative = inhibition, hits mostly inhibitors;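 further: plate controls were vehicle for no effect and no enzyme for full effect; nearly all actives have a fitted effect of over 35% in size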
# The depositor's hits bear a star; i = inactive; ? = inconclusive; . = no result shown; ! = repeats disagree; [ ] = remark or other dose. Shown is part of a subset that was picked to be rich in hits. Unless noted, the call rests on the fitted dose curve; in most records, active means well fitted curve in the direction sought with a large enough effect; inconclusive means small, poorly fitted or top-dose-only effect, or another doubt; inactive means no such curve, though single readings can be large; an effect the other way counts as inactive or inconclusive. Unless noted, on the % scale 0 is the no-effect control and ±100 the full control effect; potency means the concentration at half of the fitted maximal effect.
SMILES,JMJD2E inh,GCN5L2 inh,RECQ1 inh,L3MBTL1 block,APEX1 inh,BLM helicase inh
CC(=O)Nc1ccc(Nc2c3c4c(cccc4n(C)c2=O)C(=O)c2ccccc2-3)cc1,0%,0%,-17%,-15%,?,-5%
Oc1ccc(N2CCN(c3ncnc4sc(-c5ccccc5)cc34)CC2)cc1,16µM*,2%,14%,?,3%,-3%
CN(C)[C@@H]1C(=O)C(C(=O)NCN2CCCC2)=C(O)[C@@]2(O)C(=O)C3=C(O)c4c(O)cccc4[C@@](C)(O)C3C[C@@H]12 (some centres undefined),.,.,.,.,7.9µM*,.
CC(C)(C)SCCNC(=O)CSCc1ccc([N+](=O)[O-])cc1,6%,1.8µM*,i,-5%,0%,0%
COc1cc(C(=O)N[C@H](C(=O)OCC(=O)NC2CCCCCC2)C(C)C)cc(OC)c1OC,.,1%,.,1%,16%,.
CCc1nnc(NC(=O)c2cc(-c3ccccn3)nc3ccccc23)s1,-8%,2%,-11%,-18%,15%,0%
CC1=C(C(=O)Nc2ccccc2)C(c2ccc[nH]2)n2ncnc2N1 (centres undefined),.,?,.,1.6µM*,-39%,-30%
OC1OC[C@H](O)[C@@H](O)[C@H]1O (some centres undefined),.,-15%,-5%,.,-2%,0%
C/C(=N\OCc1nc2ccccc2c(=O)n1/N=C/c1cc(C)cc([N+](=O)[O-])c1O)c1ccccc1,14µM*,-19%,?,?,0%,-4%
Cc1ccc2onc(CNC(=O)N(C)Cc3ccccc3)c2c1,.,-1%,.,.,.,1%
CC12CCC(C(=O)N/N=C/c3ccc(O)cc3O)(OC1=O)C2(C)C (centres undefined),25µM*,-6%,-1%,-21%,5%,-5%
CCOc1ccc(NC(=O)CN(C)C(=O)c2ccc3nc(CC)c(CC)nc3c2)cc1OCC,.,-2%,.,-1%,8%,.
COc1ccc(OCC2CN3C(CCC(C)C3c3ccc(Br)cc3)C(=O)O2)cc1 (centres undefined),.,.,16%[11.5 µM],.,?,0%[12.4 µM]
Cc1ccc(-n2nc3c(c2NC(=O)c2ccccc2)CS(=O)(=O)C3)cc1C,.,-9%,.,.,8%,-1%
Cc1noc(C)c1-c1cncnc1NC1CC1,-2%,-9%,-13%,.,7%,1%
C/C(N)=C(/C#N)C(=O)CN1C(=O)NC(Cc2c[nH]c3ccccc23)C1=O (centres undefined),.,3%,.,.,15µM*,-18%
Cc1nc(-c2coc3c(CN(C)C)c(O)ccc3c2=O)cs1,28µM*,-20%,18%,.,1%,-1%
O=C1NCCCC1C(=O)N/N=C/c1cc([N+](=O)[O-])ccc1O (centres undefined),10µM*,-5%,2%,-8%,23%,1%
CC1CCCN(S(=O)(=O)c2ccc3c(c2)C(C)(C)C(=O)N3C)C1 (centres undefined),.,28µM*,.,9%,2%,0%
O=C1CNC(=S)N1CCOc1ccccc1,-1%,16%,-3%,-1%,-2%,0%
CC12C=C(/C=C/C=C/c3ccco3)C(C)(C1)C(/C=C/c1ccco1)CC2=O (centres undefined),.,.,1.4µM*,.,?,-3%[12.4 µM]
O=C(N/N=C/c1cn(-c2cccs2)nc1-c1ccccc1)c1ccccc1Br,?,-15%,-9%,-6%,-9%,-7%
O=c1c(OC2OC(CO)C(O)C(O)C2O)c(-c2ccc(O)c(O)c2)oc2cc(O)cc(O)c12 (centres undefined),8.9µM*,-2%,-16%,?,?,-2%
COc1cc(OC)c(OC)cc1/C=N/Nc1ncnc2c1[nH]c1ccccc12,?,-21%,-1%,11%,4%,22µM*
OCc1cn(Cc2ccc(O)c3ncccc23)cn1,.,-3%,.,7.1µM*,35%,.
SMILES,JMJD2E inh,GCN5L2 inh,RECQ1 inh,L3MBTL1 block,APEX1 inh,BLM helicase inh
O=C(Nc1ccc2[nH]c(=S)sc2c1)c1ccccc1,-29%,1%,i,6%,2%,-11%
C(=C\c1ccc2ccccc2n1)/c1ccccc1,?,-16%,-21%,.,23%,-1%
COc1cccc(C(CC(=O)Nc2cccc3ccccc23)NC(=O)c2ccccc2)c1 (centres undefined),4%,2%,-13%,-5%,8%,2%
CCN(CC)c1ccc(NC2=C(Cl)C(=O)c3ccccc3C2=O)cc1,7.1µM*,-29%,-2%,?,-2%,-19%
O=S(=O)(c1cccc(-c2n[nH]c(=S)n2C2CCCC2)c1)N1CCOCC1,-11%,-2%,-11%,.,8%,-9%
Cc1ccc2nc(N3C(=O)C(O)=C(C(=O)c4ccc(C)o4)C3c3ccco3)sc2c1 (centres undefined),.,-16%,.,?,-4%,.
CCCCCNc1oc(-c2cccc3ccccc23)nc1C#N,.,.,.,.,-6%,.
CCc1nc2ccc(C(=O)NCCc3ccc(OC)c(OC)c3)cc2nc1CC,.,-5%,.,.,58%,2%
O=C(NNC(=O)c1cc2cc3ccccc3nc2s1)c1ccc(F)cc1,-23%,-17%,-1%,34%,6.3µM*,-24%
Oc1ccccc1N=Cc1sc2ccccc2c1Cl,22µM*,-6%,-3%,-1%,4%,-2%
O=C1/C(=C\c2ccco2)SC(=S)N1c1ccc(O)cc1,?,-6%,-20%,?,4%,34%
CCNc1ccc(Br)cc(C(=O)/C=C/c2c(Cl)cccc2Cl)c1=O,?,?,1%,8.9µM*,?,?
COC(=O)Cc1c(C)c2cc3c(c(C)c2oc1=O)OCN(CCc1ccc(OC)cc1)C3,.,32µM*,.,.,.,-8%
CN(C)c1ccc(-c2cc(O)c3ncccc3c2)cc1,.,0%,.,-6%,23%,.
N#Cc1c(N2CCCC2)nc(N)c2c(N)nc(N3CCCC3)cc12,?,-22%,?,?,?,2.8µM*
CC1CC=CC2C1C(=O)N(Cc1ccccc1)C2c1ccc(Br)cc1F (centres undefined),.,.,-6%,.,-9%,-7%
